Potency and affinity values are given separately. Records with an inconclusive call do not appear. Unmarked numbers belong to inactive results.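 The calls were made as follows: active = raises choline transporter activity at one or more tested doses and gives a fitted dose-response curve; inconclusive = no clear call, values can overlap the other calls; inactive = no choline transporter activation at any dose, or no curve.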
Each molecule was assayed against High affinity choline transporter 1 (Homo sapiens) (UniProt Q9GZV3) (assay: CHT activators, dose response, cell-based, 10-point CRC, membrane potential dye (AID 602376)). Details: HEK293-CHT, choline-induced membrane potential dye, cells express CHT LV-AA mutant; series mostly up to 67 µM; percent activation: at the top concentration.
Chain of High affinity choline transporter 1 (Homo sapiens) (Q9GZV3 whole entry, looked up): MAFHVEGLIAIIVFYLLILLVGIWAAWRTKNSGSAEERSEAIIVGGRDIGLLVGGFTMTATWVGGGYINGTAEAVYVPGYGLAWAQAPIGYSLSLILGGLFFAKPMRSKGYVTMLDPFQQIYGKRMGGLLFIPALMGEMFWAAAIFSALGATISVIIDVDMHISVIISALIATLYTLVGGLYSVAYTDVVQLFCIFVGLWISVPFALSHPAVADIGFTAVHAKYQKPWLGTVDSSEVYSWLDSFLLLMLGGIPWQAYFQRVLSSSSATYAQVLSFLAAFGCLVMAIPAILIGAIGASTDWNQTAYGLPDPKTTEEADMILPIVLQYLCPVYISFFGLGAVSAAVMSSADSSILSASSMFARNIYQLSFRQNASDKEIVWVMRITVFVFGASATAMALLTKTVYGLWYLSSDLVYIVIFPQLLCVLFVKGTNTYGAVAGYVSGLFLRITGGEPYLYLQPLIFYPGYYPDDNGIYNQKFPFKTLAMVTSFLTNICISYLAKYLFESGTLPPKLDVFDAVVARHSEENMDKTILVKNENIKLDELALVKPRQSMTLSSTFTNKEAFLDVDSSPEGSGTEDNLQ
CCCCCn1c(=O)c(C(=O)NCc2ccncc2)c(O)c2ccccc21 was tested, and the “percent activation” value was 78.3%.
For CCCOC(=O)c1ccc(-[n+]2c(-c3ccccc3)cc(-c3ccccc3)cc2-c2ccccc2)cc1, the “percent activation” value was 105%.
In the case of COc1ccc(C2NCc3ccc4c(c3-n3cccc32)OCO4)cc1O (stereo not drawn), the “percent activation” value was 112%.

— PubChem BioAssay AID602376 (Johns Hopkins Ion Channel Center, 2012)
